Screening results: PubChem, National Center for Advancing Translational Sciences (NCATS)
RORg inh = inhibitors of mouse ROR gamma transcriptional activity. P51450. Drosophila S2 Gal4-RORgamma UAS-luciferase reporter, 20 h. Potency, µM (doses to about 53.6 µM), for the others: at the highest dose activity change, negative = inhibition, usual class: inhibitors. 310,000 tested, 5.4% active. AID 2551; also: potency is read from the fitted curve at half-maximal effect; % is scaled to controls: 0 for no effect and ±100 for the full control effect; nearly all actives have a fitted effect of over 60% in size
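Stably transfected Drosophila Schneider cells are the test system, with ROR gamma fused to Gal4 and luciferase under UAS control; luminescence is read after 20 hr of 700 uM copper sulfate induction at ambient temperature.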
CtBP-E1A inh = CtBP/E1A binding inhibition; AlphaScreen GST-E1A/His-CtBP binding, 1536-well; hits give low values; activity change, % (no concentration beside the values); 340,000 tested, 0.49% active; in the data active = activity change below about -65%; inconclusive = mostly about -30% to -63%; also: % is scaled to controls: 0 for no effect and ±100 for the full control effect
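Steps: dispense buffer (Tris pH 8.0, NaCl 300 mM, TCEP 1 mM, BSA, Tween 20); add 5X protein mix (GST-E1A, His-CtBP, 125 nM each); pin 23 nL compound; 2 h at 37 °C, dark; add 5X beads (50 ug/mL); 1 h; read.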
Gal4-VP16 FLuc = inhibits Gal4-VP16 luciferase reporter, ROR gamma counter-screen | Drosophila S2 Gal4-VP16 UAS-luciferase, luminescence, 20 h | Potency, µM (series often up to 53.6 µM), for inactives: at the highest dose activity, negative = inhibition, hits mostly inhibitors | AID 2546 | 310,000 tested, 3.5% active;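 also: Gal4-VP16 expression switched on by copper sulfate through the metallothionein promoter; potency is read from the fitted curve at half-maximal effect; % is scaled to controls: 0 for no effect and ±100 for the full control effect; nearly all actives have a fitted effect of over 50% in size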
CBFb RUNX1 block = CBF-beta/RUNX1 interaction disruption. AlphaScreen CBFb-His/RUNX1-biotin binding, biochemical. Potency, µM (top dose mostly 59.8 µM), without a hit: at the highest dose activity, negative = inhibition, actives largely listed as inhibitors. AID 1477. Q01196+Q13951. 230,000 tested, under 10 active; also: % of control where 0% means no effect
Target sequence (Q01196 whole entry, looked up): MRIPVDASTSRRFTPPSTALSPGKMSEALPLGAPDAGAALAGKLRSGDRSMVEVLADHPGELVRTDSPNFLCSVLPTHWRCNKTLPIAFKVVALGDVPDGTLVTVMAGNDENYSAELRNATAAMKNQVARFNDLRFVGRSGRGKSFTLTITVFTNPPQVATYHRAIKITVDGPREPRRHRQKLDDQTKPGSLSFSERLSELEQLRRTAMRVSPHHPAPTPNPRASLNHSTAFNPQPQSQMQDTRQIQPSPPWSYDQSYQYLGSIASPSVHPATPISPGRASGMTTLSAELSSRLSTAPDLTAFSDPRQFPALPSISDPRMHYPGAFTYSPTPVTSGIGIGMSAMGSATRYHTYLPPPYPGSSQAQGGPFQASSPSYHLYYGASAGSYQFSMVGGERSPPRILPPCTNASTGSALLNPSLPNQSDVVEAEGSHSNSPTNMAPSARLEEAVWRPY
Target sequence (Q13951 whole entry, looked up): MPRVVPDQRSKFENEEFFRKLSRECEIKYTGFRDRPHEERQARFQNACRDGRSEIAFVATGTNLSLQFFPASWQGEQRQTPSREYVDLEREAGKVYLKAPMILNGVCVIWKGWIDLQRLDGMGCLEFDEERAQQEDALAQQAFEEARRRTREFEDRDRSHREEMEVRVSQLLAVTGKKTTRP
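Inhibition was taken as any reduction in AlphaScreen signal from the CBF-beta–RUNX1 pair (His and biotin tags, 30 nM each), measured after compound (15 min) and bead (90 min) incubations at room temperature.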
MBNL1 CUG block = inhibitors of human MBNL1 binding to CUG repeat RNA | Q9NR56 | TR-FRET MBNL1-His/biotin-(CUG)12 binding, 665/545 ratio | Potency, µM (top dose mostly 57.5 µM), for the others: at the highest dose activity change, negative = inhibition, usual class: inhibitors | 280,000 tested, 0.036% active | AID 2675; active = well fitted inhibition curve with a large enough effect in the signal ratio, with a control signal flat, not every such curve was filed as active; inconclusive = small, poorly fitted or top-dose-only effect, or effect the other way, or a change in a side signal; inactive = no such curve, though single readings can be large or run the other way; the % refers to the signal ratio; also: potency is read from the fitted curve at half-maximal effect; % is scaled to controls: 0 for no effect and ±100 for the full control effect
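His-tagged MBNL1 binding to biotinylated (CUG)12 RNA was measured by TR-FRET using terbium anti-His antibody (0.055 ng/ul final) and streptavidin-XL665 (5 nM final). Compounds were titrated 92 nM to 58 uM; 60 min at room temperature.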
Six1-Eya2 blk = Six1/Eya2 interaction inhibition; AlphaScreen GST-Six1/His-Eya2 binding, biochemical; hits give low values; activity change, % (no concentration beside the values); 360,000 tested, 0.56% active; in the data active = activity change below about -65%; inconclusive = mostly about -30% to -63%; also: % is scaled to controls: 0 for no effect and ±100 for the full control effect
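AlphaScreen luminescence read after one hour at 37 °C in darkness. Pin-transferred compounds met GST-Six1 and His-Eya2 protein (5X stock 250 nM/500 nM) plus glutathione donor and Ni-chelate acceptor beads (5X, 50 ug/mL).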
Starred values were filed as active, the others as inactive; ? = inconclusive; nt = no result shown; [ ] = dose if it differs, or a comment. Hits are enriched below; roughly 5.5% of the tested compounds scored in any of these assays. Unless noted, calls follow the shape of the dose curve; as a rule, active = well fitted curve in the direction sought with a large enough effect; inconclusive = small, poorly fitted or top-dose-only effect, or another doubt; inactive = no such curve, though single readings can be large; an effect the other way counts as inactive or inconclusive.

SMILES	RORg inh	CtBP-E1A inh	Gal4-VP16 FLuc	CBFb RUNX1 block	MBNL1 CUG block	Six1-Eya2 blk
Cc1ccccc1CNC(=O)C(=O)NCCC1CCCCN1S(=O)(=O)c1ccccc1 (centres undefined)	nt	6	nt	nt	nt	-3
O=C(CNC(=O)c1nc[nH]c1C(=O)NCC(=O)OCc1ccccc1)OCc1ccccc1	-39%	2	?	nt	-3%	7
Cc1ccc(-n2c(C)nc3c(cnn3-c3ccc(F)cc3)c2=O)cc1C	?	8	6.3µM*	1%	-6%	4
OCCNC(=S)NCCc1ccccc1	-10%	5	16%	10%	6%	4
COc1ccc(S(=O)(=O)n2oc(=O)cc2-c2ccccc2)cc1	5%	-73*	1%	-5%	8%	-90*
O=C(N/N=C/C(Br)=C/c1ccccc1)c1ccccc1[N+](=O)[O-]	26%	-92*	5%	nt	?	-21
COc1cc(/C=C/C(=O)N2CCCCC2=O)cc(OC)c1OC	7.1µM*	nt	7.9µM*	-3%[21.7 µM]	nt	nt
O=[N+]([O-])c1ccc2[nH]c(=S)sc2c1	nt	3	nt	nt	nt	-6
Cc1cccc2cccnc12	-6%	4	0%	4%[21.7 µM]	nt	7
O=C(Oc1cccc(C(=S)N2CCOCC2)c1)c1cccc([N+](=O)[O-])c1	24%	3	0%	2%	?	-16
Cc1noc(C)c1C(=O)N1CCC2(CCCN(c3ncccn3)C2)CC1	7%	nt	4%	nt	nt	nt
O=C1C=C(Nc2cccc3cccnc23)c2ccccc2C1=O	10µM*	?	10µM*	nt	?	?
CCN1CCN(c2ccc(NC(=O)c3cc(S(=O)(=O)N4CCCC4)ccc3Cl)cc2)CC1	nt	nt	nt	nt	nt	-15
CO/N=C\[C@@H](NS(=O)(=O)c1ccc(C)cc1)[C@H](C)/C=C\CC(=O)OC	8%[10 µM]	nt	8%[10 µM]	5%[13.1 µM]	nt	nt
CC1(C)C(c2cccs2)=[N+]([O-])C2(CCCCC/C2=N\NC(N)=S)N1O (centres undefined)	0.63µM*	8	6%	16%	1%	9
CN(C(=O)COC(=O)CSc1cc(Cl)ccc1Cl)c1c(N)n(Cc2ccccc2)c(=O)[nH]c1=O	nt	-2	nt	nt	nt	-2
Cc1cc(C)n2nc(SCC(=O)N3CCCCC3C)nc2n1 (centres undefined)	nt	5	nt	nt	nt	4
COc1ccc(/C=C2/SC(=S)N(CCC(=O)O)C2=O)cc1	5µM*	-24	?	-3%	?	-5
O=C(Nc1nccs1)c1ccc(Br)cc1	8.9µM*	3	?	nt	46%	-2
COc1ccc(/C=C/C(=O)CC(O)(c2ccccc2)C(F)(F)F)cc1 (centres undefined)	14µM*	10	?	-2%	-7%	3
COc1ccccc1-c1nnc(NC(=O)c2ccc(S(=O)(=O)N(C)CC3CCCO3)cc2)o1 (centres undefined)	0.71µM*	0	1µM*	nt	5%	?
C/C(=N/NC(=O)c1cc2ccccc2cc1O)C1C(=O)c2ccccc2C1=O	?	-10	18µM*	?	-3%	-25
CC(C)NC(=S)N/N=C1\CCCc2ccccc21	1.6µM*	0	4µM*	-3%	-2%	-10
CC(C)(C)OC(=O)N[C@@H](Cc1ccccc1)c1nnc(S(=O)(=O)Cc2ccccc2)o1	4.5µM*	nt	4.5µM*	-2%	-1%	nt
C=CCn1c(-c2ccc(=O)n(Cc3ccccc3)c2)n[nH]c1=S	-27%	nt	-9%	1%	1%	nt
COc1ccc(/C=C/C(=O)NC(=S)Nc2ccc(S(=O)(=O)Nc3ccc(OC)nn3)cc2)cc1	?	-77*	5%	1%	nt	?
Nc1ccccc1C(=O)NNC1=C(C(=O)C(F)(F)F)CCC1	7.1µM*	-7	?	4%	-2%	-4
